Compounds with a hit are over-represented: about 10% of the library has one in this group of screens.
KB-3-1 cytotox: qHTS assay for MDR1-selective chemotherapeutics: Primary screen using the parental adenocarcinoma cell KB-3-1 | KB-3-1 viability, CellTiter-Glo ATP luminescence, 72 h | Potency, µM (highest dose often 46.1 µM), actives largely listed as cytotoxic | 400,000 compounds, 1.4% hits | AID 1347075, 2019; also: nearly all actives have a fitted effect of over 60% in size
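Parental KB-3-1 viability, qHTS format: 72 h compound exposure, 37 °C; CellTiter-Glo; media-only wells and DMSO plates as controls; concentration-effect fits on corrected data.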
KB-V1 MDR tox: qHTS assay for MDR1-selective chemotherapeutics: Primary screen using the drug-selected MDR subline cells KB-V1 | AID 1347076, 2019 | 400,000 compounds, 3.4% hits | Potency, µM (doses to about 46.1 µM), usual class: cytotoxic | KB-V1 MDR cells viability, CellTiter-Glo, 72 h; also: nearly all actives have a fitted effect of over 60% in size
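KB-V1 MDR subline cells in DMEM (phenol-red free, 10% FBS) exposed to compounds in qHTS concentration series for 72 h at 37 degrees C. Viability read by CellTiter-Glo luminescence; concentration-effect curves fitted after normalization and correction.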
MCF10A rerep: A quantitative high throughput screen for small molecules that induce DNA re-replication in MCF 10a normal breast cells; MCF 10A DNA re-replication, Hoechst nuclear intensity, 48 h; Potency, µM (titrated, usually from 46.1 µM), most hits filed as activators; 350,000 compounds, 2.9% hits; AID 624296, 2012; also: nearly all actives have a fitted effect of over 50% in size
SW480 rerep: A quantitative high throughput screen for small molecules that induce DNA re-replication in SW480 colon adenocarcinoma cells; Potency, µM (doses to about 46.1 µM), hits mostly activators; AID 624297, 2012; SW480 DNA re-replication, Hoechst DNA content imaging, 48 h; 340,000 compounds, 1.8% hits; also: nearly all actives have a fitted effect of over 55% in size
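Image-based DNA-content assay: after two days of treatment, nuclei were labelled with the DNA dye Hoechst and imaged, and hits were compounds raising the count of nuclei showing high fluorescence intensity.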
Gal4-VP16 FLuc: VP16 counterscreen qHTS for inhibitors of ROR gamma transcriptional activity; Drosophila S2 Gal4-VP16 UAS-luciferase, luminescence, 20 h; Potency, µM (doses to about 53.6 µM), hits mostly inhibitors; 310,000 compounds, 3.5% hits; AID 2546, 2010;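 also: Gal4-VP16 expression switched on by copper sulfate through the metallothionein promoter; nearly all actives have a fitted effect of over 50% in size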
RORg inh: qHTS for inhibitors of ROR gamma transcriptional activity; Nuclear receptor ROR-gamma (Mus musculus), P51450; Drosophila S2 Gal4-RORgamma UAS-luciferase reporter, 20 h; Potency, µM (series often up to 53.6 µM), hits mostly inhibitors; 310,000 compounds, 5.4% hits; AID 2551, 2010; also: nearly all actives have a fitted effect of over 60% in size
Target sequence (P51450 whole entry, looked up, the tested form may be a part): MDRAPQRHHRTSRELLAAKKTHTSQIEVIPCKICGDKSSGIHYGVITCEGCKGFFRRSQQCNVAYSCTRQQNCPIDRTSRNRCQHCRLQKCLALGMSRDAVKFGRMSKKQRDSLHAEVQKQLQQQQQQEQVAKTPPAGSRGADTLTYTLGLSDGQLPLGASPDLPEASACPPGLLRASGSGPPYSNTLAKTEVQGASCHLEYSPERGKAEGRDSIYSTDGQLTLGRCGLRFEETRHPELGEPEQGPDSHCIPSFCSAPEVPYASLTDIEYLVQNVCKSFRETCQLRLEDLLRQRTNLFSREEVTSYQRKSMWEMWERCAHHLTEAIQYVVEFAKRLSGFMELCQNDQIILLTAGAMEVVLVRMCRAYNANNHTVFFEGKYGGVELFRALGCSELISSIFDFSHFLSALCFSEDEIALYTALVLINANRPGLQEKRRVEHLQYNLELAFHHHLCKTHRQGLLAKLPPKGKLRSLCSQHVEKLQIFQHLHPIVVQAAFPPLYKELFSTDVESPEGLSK
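Using a luciferase readout, inhibitors were identified by reduced reporter activity in Drosophila cells coexpressing a copper-inducible Gal4–ROR gamma fusion and UAS-driven Photinus luciferase, incubated 20 hr after 700 uM copper sulfate.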
Numbers stand for hits; n = inactive; u = inconclusive; x = no result shown; [ ] = dose if it differs, or a comment. Calls follow the shape of the dose curve; as a rule, active = well fitted curve in the direction sought with a large enough effect; inconclusive = small, poorly fitted or top-dose-only effect, or another doubt; inactive = no such curve, though single readings can be large; an effect the other way counts as inactive or inconclusive.

SMILES	KB-3-1 cytotox	KB-V1 MDR tox	MCF10A rerep	SW480 rerep	Gal4-VP16 FLuc	RORg inh
CN(CCCC(=O)Nc1ccncc1)S(=O)(=O)c1ccc(Cl)cc1	n	n	n	n	16µM	n
Cn1c(-c2sc3cc(C(F)(F)F)cnc3c2-c2cccnc2)n[nH]c1=S	n	n	n	n	n	n
COC(=O)/C=C/C(=O)Nc1cccnc1	n	n	u	n	n	11µM
CCN1C(=O)c2ccc(C(=O)Nc3nccs3)cc2C1=O	n	n	n	n	n	n
O=C(CCN1Cc2ccccc2C1)c1ccc2c(c1)OCCO2	n	n	n	n	15.8µM	12.6µM
COc1ccc(NC(=O)c2sc3nc(-c4cccnc4)ccc3c2N)cc1	n	n	u	15µM	n	n
COc1ccccc1C(NC(C)=O)c1cc(Cl)c2cccnc2c1O (configuration not stated)	u	u	u	0.581µM	2.82µM	2.24µM
O=C(O)CSC1CC(=O)N(c2ccc(Cl)cc2)C1=O (configuration not stated)	n	n	n	n	n	n
COC(=O)CCN(Cc1ccco1)S(=O)(=O)c1ccc(F)cc1Br	x	x	x	x	n	n
Cc1cc(=O)[nH]c(N/N=C/c2sccc2C)n1	n	n	n	n	n	n
COc1ccccc1-c1cc(C(F)(F)F)nc(N2CCCCC2)n1	n	n	n	n	n	n
Clc1ccc(/C=N/Nc2ncnc3ccccc23)cc1Cl	u	u	u	n	3.5µM	1.4µM
CCN(c1ccccc1)S(=O)(=O)c1ccc(Cl)c(NC(=O)CSc2ncn[nH]2)c1	n	23.1µM	n	n	n	n
CCSc1ncc(Cl)c(C(=O)Nc2nnc(CC)s2)n1	n	n	x	x	x	x
COc1cc(OC)cc(-c2nc3nc(C)c(CCC(=O)Nc4ccc(F)cc4F)c(C)n3n2)c1	n	n	x	x	x	x
CC(C)CC(N)c1csc(Nc2ccccn2)n1 (configuration not stated)	n	n	x	x	x	x
CC(C)C(=O)NC(=S)/C=C1/N(C)c2ccccc2C1(C)C	n	u	n	n	3.98µM	3.55µM
COc1cc(C(CC(=O)NCc2ccccc2)N2Cc3ccccc3C2=O)cc(OC)c1OC (configuration not stated)	n	n	x	x	x	x
CC(C)(C)Nc1nc(C#N)nc(Nc2ccccc2)n1	x	x	x	x	n	x
CCCc1cc(=O)n2c(C(=O)Nc3ccc(OCC)cc3)c(C(=O)Nc3ccc(C)cc3)sc2n1	n	u	x	x	x	x
O=c1c2cc(Cl)ccc2[nH]c(=S)n1Cc1cccs1	n	n	u	n	4.5µM	2µM
COc1cc(C2c3c(oc4ccccc4c3=O)C(=O)N2c2nnc(C(C)C)s2)cc(OC)c1OC (configuration not stated)	n	n	x	x	x	x
Cn1ccc(C(=O)N/N=C/c2c[nH]c3ccccc23)n1	18µM	n	n	n	n	n
Nc1ccc(S(=O)(=O)Nc2ccccc2)cc1	x	x	n	n	n	n
CN(C)c1ccc(C(CNS(=O)(=O)c2ccc(Br)cc2)N2CCCC2)cc1 (configuration not stated)	n	n	x	x	x	x
SMILES	KB-3-1 cytotox	KB-V1 MDR tox	MCF10A rerep	SW480 rerep	Gal4-VP16 FLuc	RORg inh
Cc1cc(C)c2c(=O)n(CC(=O)Nc3ccc(Br)c(C)c3)sc2n1	n	n	u	u	u	13µM
O=[N+]([O-])c1ccc(N=NN(CCO)CCO)cc1	n	n	n	23µM	n	n
CCN1C(=O)[C@H]2[C@@H](c3ccc(-c4cccc(Cl)c4)cc3)N[C@@](CC(C)C)(C(=O)OC)[C@H]2C1=O	u	u	n	n	x	x
CCC(Sc1nnc(-c2ccc(C)c(Cl)c2)n1CC)C(=O)Nc1nccs1 (configuration not stated)	n	u	n	n	u	13µM
Cn1c(-c2ccc3c(c2)OCO3)cnc1N	n	u	u	n	n[0.365 µM]	u
CC1CCC2(C(=O)O)CCC3(C)C(=CCC4C3(C)CCC3[C@@]4(C)CC(O)C(O)[C@@]3(C)CO)C2C1C (some centres not stated)	x	x	x	x	n	n
CC(=O)c1cc(-c2ccccc2)n(CCC(=O)Nc2cc(C)cc(C)c2)c1C	n	n	x	x	x	x
Cc1c(Cl)cccc1NC(=O)Cn1c(=O)n(Cc2nc(-c3ccccc3)no2)c(=O)c2cc3c(cc21)OCO3	n	n	x	x	x	x
COCCCNc1c2c3c(cccc3[nH]c1=O)C(=O)c1ccccc1-2	5.8µM	2.1µM	15µM	18µM	n	n
CC(C)COC[C@H](CN(Cc1ccccc1)c1ccccc1)N1CCCC1	x	x	x	x	n	n
COc1ccc(S(=O)(=O)N(CC(=O)Nc2ccc(Br)cc2)Cc2ccccc2)cc1	n	u	x	x	x	x
Cc1onc(-c2ccccc2)c1-c1nnc(-c2ccccc2C(F)(F)F)o1	n	n	u	n	n	n
CCOc1ccc(Cc2c(Cl)nc(SC)nc2N(C)C)cc1	12µM	12µM	9.2µM	u	u	n
CCOc1ccccc1CNc1ncnc2ccc(-c3c(C)noc3C)cc12	u	n	u	n	u	40µM
CCSC1=N/C(=C\c2cccnc2)C(=O)N1c1ccccc1	n	18µM	u	u	n	n

Screening results deposited in PubChem by National Center for Advancing Translational Sciences (NCATS).
